# Bioassay records as filed in PubChem BioAssay.
# HSF1 inhib: HSF1 inhibition | NIH3T3-HGL HSE-luciferase, MG132-induced, luminescence 8 h; hits give low values | activity change, negative = inhibition, % at 7.5 µM (by protocol) | actives 0.77% (n = 300,000);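 active means more than half of replicate wells show activity change below -50%, luminescence cut by over half; inconclusive means some wells, but at most half, below -50%; inactive means no replicate well below -50%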;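 further: luciferase reports HSF-1 transcriptional activity via heat shock element; 0% = median of DMSO wells and -100% = zero luminescence signal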
# NOD2 RIPK2 PPI: blocks binding of human NOD2 to RIPK2. O43353. CHO BLA complementation NOD2-RIPK2, CCF4 ratio. inhibition, % at 4.98 µM. actives 0.38% (n = 360,000); in the data active means inhibition above about 21%;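 further: 0% = vehicle only and 100% = reference blocker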
# Target sequence (O43353 whole entry, looked up): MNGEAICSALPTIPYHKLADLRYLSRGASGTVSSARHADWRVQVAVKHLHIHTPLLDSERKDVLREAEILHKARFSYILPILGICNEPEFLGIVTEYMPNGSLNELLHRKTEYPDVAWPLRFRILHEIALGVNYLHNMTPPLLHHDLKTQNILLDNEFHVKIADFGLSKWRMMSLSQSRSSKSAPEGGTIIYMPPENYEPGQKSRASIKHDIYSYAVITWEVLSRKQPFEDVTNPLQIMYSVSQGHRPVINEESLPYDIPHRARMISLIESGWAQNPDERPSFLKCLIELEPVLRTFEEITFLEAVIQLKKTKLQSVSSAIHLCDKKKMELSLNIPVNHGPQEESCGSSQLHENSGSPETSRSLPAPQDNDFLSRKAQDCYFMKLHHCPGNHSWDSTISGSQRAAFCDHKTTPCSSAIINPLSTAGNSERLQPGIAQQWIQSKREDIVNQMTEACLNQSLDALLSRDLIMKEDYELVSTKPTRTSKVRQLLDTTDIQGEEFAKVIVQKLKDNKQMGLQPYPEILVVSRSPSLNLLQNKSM
# HSF-1 act: increases HSF-1 driven luciferase reporter signal | NIH3T3-HGL HSF-1 luciferase reporter, MG132, 8 h; 100% = twice DMSO control signal | activation, % at 9 µM | actives 1.7% (n = 300,000) | AID 504408;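 active means mean replicate activation of at least 50% with a set share of replicates each reaching 50%; inconclusive means only one of those two conditions met; inactive means mean below 50% and too few replicates reaching it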;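 further: 0% = median of the neutral control wells and 100% = twice that signal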
# TLR4 MyD88 comp: inhibitors of human TLR4-MyD88 binding; inhibition, % at 8.4 µM; AID 861; HeLa CL3-4 TLR4/MyD88 BLA complementation, FRET ratio; O00206+Q99836; actives 0.18% (n = 200,000); in the data active means inhibition above about 25%;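 further: 0% = vehicle and 100% = reference inhibitor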
# TLR9-MyD88 block: inhibitors of human TLR9-MyD88 binding; CHO BLA complementation TLR9-MyD88, CCF4 FRET ratio; actives 0.21% (n = 340,000); inhibition, % at 4.98 µM;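 active means inhibition above the mean over all tested compounds plus 3 SD, cut at about 21% in these data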;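 further: 0% = DMSO only wells and 100% = clavulanate BLA inhibitor control wells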
# NOD2-RIPK2 conf: confirmation of human NOD2-RIPK2 interaction inhibitors; shares compounds with NOD2 RIPK2 PPI; CHO cells, NOD2-RIPK2 BLA complementation, CCF4 FRET; inhibition, % at 4.98 µM; actives 70% (n = 1,200);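 active means mean inhibition across replicates above a set limit taken from the earlier primary screen, cut at about 21% in these data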;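 further: 0% = DMSO-only wells and the high end = clavulanate BLA-blocked wells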
# NOD2 BLA counter: NOD2-RIPK2 counterscreen BLA reporter activity; shares compounds with NOD2 RIPK2 PPI; CHO BLA reporter, CCF4 FRET ratio; inhibition, % at 4.98 µM; actives 57% (n = 1,200); AID 624371;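 active means mean inhibition above the low-control mean inhibition plus three low-control SD, cut at about 11% in these data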;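 further: 0% = DMSO only wells and 100% = clavulanate high control wells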
# Active calls of the source: *; ? = inconclusive; / = not tested or not shown. Only some compounds are listed: those with a hit (about 2.4% of all), similar ones and a draw of the others.
SMILES,HSF1 inhib,NOD2 RIPK2 PPI,HSF-1 act,TLR4 MyD88 comp,TLR9-MyD88 block,NOD2-RIPK2 conf,NOD2 BLA counter
CCCCn1c(=O)[nH]c2nc3cc(N)ccc3nc2c1=O,/,26*,/,11,19,31*,37*
COc1ccc(-c2cc(C(F)(F)F)nc(S(C)(=O)=O)n2)cc1,262,33*,321*,15,17,42*,2
CC(C)c1ccc2c(c1)C1(NN=C(c3ccccc3)S1)C(=O)N2 (centres undefined),-2,26*,-10,12,13,6,9
Nc1nc2c(s1)CCc1ccccc1-2,3,2,-16,/,3,/,/
O=C(Nc1ccc2c(c1)OCCO2)c1ccc(Br)cc1,19,-13,44,/,-8,/,/
C=C(C)Cn1c2ccc(NC(=S)NCc3ccccc3F)cc2c(=O)n1C,/,5,/,/,/,/,/
Cc1ccccc1NC(=O)c1sc2nc3c(c(-c4ccco4)c2c1N)CCCC3,3,39*,8,17,11,51*,56*
COc1ccc(C(Nc2cc(C)ccn2)c2ccc3ccc(C)nc3c2O)cc1 (centres undefined),-43,11,-60,/,9,/,/
CC(C)(C)NC(=O)C(c1cc2ccccc2o1)n1c(=O)c(-c2cc3ccccc3[nH]2)nc2ccccc21 (centres undefined),/,50*,/,/,/,46*,70*
COc1ccc(N2CCN(c3cc(C)c4ccc(O)cc4n3)CC2)cc1,4,-11,27,-4,-12,/,/
CCCS(=O)(=O)NC(=O)C1(C)CCN(C(=O)c2ccc(F)c(C)c2)C1 (centres undefined),/,1,/,/,/,/,/
COc1ccc(-n2sc3ccccc3c2=O)cc1,/,26*,/,/,0,44*,7
CC1(C)CC(=O)C(C=Nc2ccc(C(=O)c3ccccc3)cc2N=CC2=C(O)CC(C)(C)CC2=O)=C(O)C1,52,27*,?,14,18,-3,-3
CC(=O)NC(c1ccc(F)c(F)c1)c1nc(-c2cccc(F)c2)cs1 (centres undefined),/,3,/,/,/,/,/
Nc1c(S(=O)(=O)c2cccs2)c2nc3ccccc3nc2n1CCc1ccccc1,14,/,30,-12,/,/,/
CC(C)(C)S(=O)(=O)N1Cc2ccc(CO)cc2[C@@H]1CCO,/,-8,/,/,-1,/,/
COc1ccc(/C=C2\COc3ccccc3C2=O)cc1OC,-11,6,-1,-6,-16,/,/
O=C(N/N=C/c1ccc2c(c1)OCO2)c1ccc2c(c1)OCO2,2,-10,6,/,-1,/,/
CCOc1ccc(/C=C(\C#N)C(=O)c2c(C)[nH]c3ccccc23)cc1OC,0,22*,11,-17,-8,2,-6
CN(C)c1ccc(C=Cc2ccnc3ccccc23)cc1N,/,33*,/,/,/,32*,33*
O=C(c1ccc(Cl)cc1)c1c[nH]c(C(=O)NNc2cccc(Cl)n2)c1,3,23*,9,8,5,1,2
Cc1cc(CSc2ccc(Cl)cc2)ccc1N,/,-8,/,/,-5,/,/
C[C@H](CO)N1C[C@H](C)[C@@H](CN(C)Cc2cccnc2)Oc2cc(-c3cccnc3)ccc2S1(=O)=O,/,9,/,/,-1,/,/
CCc1sc(N2C(=O)C3C4CCC(C4=C(C)C)C3C2=O)nc1-c1ccccc1 (centres undefined),-1,71*,0,-7,0,-1,0
CCOCCCNC(=O)/C(C#N)=C/c1ccc([N+](=O)[O-])o1,39,26*,45,24,20,54*,27*
Nc1nc2ncccn2c1-c1ccc(F)c(F)c1,/,28*,/,/,/,19,20*
Cc1ccc(S(=O)(=O)N2C[C@H]3[C@H]4C(=O)N(c5ccccc5)C(=O)[C@H]4C[C@H](OC(=O)NC4CCCC4)[C@@]3(O)C2)cc1,/,-2,/,/,-6,/,/
